From PubChem
HIF activator = HIF pathway transcriptional activation; activation, % at 7.5 µM (by protocol); U2OS HRE-luciferase reporter, luminescence; normalized: DMSO 0%, desferrioxamine 100%; AID 1910; 300,000 tested, 0.32% active;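 active = mean activation of at least 10% of the iron chelator positive control signal, with at least half of replicates also reaching 10%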
STK33 kinase inh = inhibitors of human STK33 kinase; inhibition, % at 10 µM; AID 2661; Q9BYT3; purified STK33, MBP phosphorylation, ADP-Glo luminescence; 320,000 tested, 0.073% active;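 active = inhibition at or above 25%, using the most active replicate where run in duplicate; inactive = inhibition below 25%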
Target sequence (Q9BYT3 whole entry, looked up): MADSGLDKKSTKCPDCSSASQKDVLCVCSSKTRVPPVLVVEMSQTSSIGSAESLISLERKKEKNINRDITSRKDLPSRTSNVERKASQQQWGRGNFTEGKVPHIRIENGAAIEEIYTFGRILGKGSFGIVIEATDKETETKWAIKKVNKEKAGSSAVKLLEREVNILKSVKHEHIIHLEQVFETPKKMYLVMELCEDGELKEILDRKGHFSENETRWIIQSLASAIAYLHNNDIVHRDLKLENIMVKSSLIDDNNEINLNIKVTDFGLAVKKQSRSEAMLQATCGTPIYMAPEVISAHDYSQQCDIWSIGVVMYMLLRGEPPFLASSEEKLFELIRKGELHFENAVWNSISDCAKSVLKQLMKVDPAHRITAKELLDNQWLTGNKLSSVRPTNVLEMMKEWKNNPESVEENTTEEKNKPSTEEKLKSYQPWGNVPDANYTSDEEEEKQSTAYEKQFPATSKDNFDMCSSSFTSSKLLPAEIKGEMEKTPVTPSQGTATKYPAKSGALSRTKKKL
PP5 inh = blocks human protein phosphatase 5 activity. purified PP5c, OMFP substrate fluorescence. inhibition, % at 6.7 µM. 320,000 tested, 0.18% active. AID 1987;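 active = inhibition above the campaign's mean inhibition across all tested compounds plus 3 SD, cut at about 9.5% in these data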;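 note: 0% = DMSO only and 100% = 100 µM cantharidin control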
Dyrk1A ADPGlo = Dyrk1A (rat) kinase inhibition; 310,000 tested, 0.43% active; AID 504441; ADP-Glo luminescence, NFATc1 peptide; inhibition, % at 12.5 µM; Q63470; in the data active = inhibition above about 50%;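 note: plate controls were vehicle with enzyme for no effect and no enzyme for full effect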
PP1 counter = blocks human PP1-alpha phosphatase, a PP5 counter-screen; P62136; 320,000 tested, 0.9% active; inhibition, % at 6.7 µM; AID 2235; purified PP1alpha, OMFP fluorescence;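 active = inhibition above the mean inhibition of all tested compounds plus 3 SD, computed separately for each screening campaign, cut at about 15% in these data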
Numbers without * were called inactive. The list is not random: actives were taken first. Their share in the collection is about 1.5%.

`CC(=O)Nc1nc(C)cs1` gave HIF activator 0.3, STK33 kinase inh 0.9, PP5 inh 0.1, Dyrk1A ADPGlo -0.7 and PP1 counter -10.8.
For O=C(COC(=O)Cc1ccc(-c2ccccc2)cc1)NCc1ccc(F)cc1 the results were HIF activator 0.2, STK33 kinase inh -1.6, PP5 inh 0.5, Dyrk1A ADPGlo -4.2 and PP1 counter 0.7.
Screening COc1ccc(/C=C/c2ccc3cccc(O)c3n2)cc1Br returned HIF activator 2.7, STK33 kinase inh -5.2, PP5 inh -0.6, Dyrk1A ADPGlo 8.4 and PP1 counter 17.1*.
C=CC(=O)Nc1ccc(Nc2nc(NC3CCC(N(C)C)CC3)nc3c2ncn3C(C)C)cc1 (stereo not drawn) was read as STK33 kinase inh 80.6* and Dyrk1A ADPGlo 93.4*.
For CCOc1ccccc1/C=N\Nc1cnn(Cc2ccccc2)c(=O)c1Cl the results were HIF activator -0.8, STK33 kinase inh -1.0, PP5 inh 5.3, Dyrk1A ADPGlo -2.7 and PP1 counter 15.6*.
COc1ccc2c(Cl)c(C(=O)NN)sc2c1 was read as HIF activator 0.1, STK33 kinase inh -0.8, PP5 inh 0.4, Dyrk1A ADPGlo 26.2 and PP1 counter 0.6.
`CC1CCN(S(=O)(=O)c2ccc(NC(=O)Cn3nnc(-c4ccccc4)n3)cc2)CC1` gave HIF activator -2.4, STK33 kinase inh -0.2, PP5 inh 1.4 and PP1 counter 17.2*.
CCOC(=O)c1cn(C2CC2)c2c(F)c(F)c(F)cc2c1=O was read as HIF activator -1.4, STK33 kinase inh -1.8, PP5 inh 0.1, Dyrk1A ADPGlo -2.4 and PP1 counter 7.5.
O=C(C1=C[C@@H](C2CC2)C[C@@H](OCCCCO)O1)N1CCN(Cc2ccc3c(c2)OCO3)CC1 was read as HIF activator 40.0*, STK33 kinase inh 0.1, PP5 inh 2.5, Dyrk1A ADPGlo 6.3 and PP1 counter 1.7.
Screening Cc1ccc(N2CC(C(=O)Nc3nnc(SCC(N)=O)s3)CC2=O)cc1 (stereo not drawn) returned HIF activator -0.2, STK33 kinase inh 0.9, PP5 inh 1.6, Dyrk1A ADPGlo -1.4 and PP1 counter -0.4.
For COc1ccc(S(=O)(=O)N2CCN(C)CC2)cc1C(=O)Nc1ccccc1 the results were HIF activator -0.1, STK33 kinase inh 0.3, PP5 inh 1.0, Dyrk1A ADPGlo -1.4 and PP1 counter -1.9.
For CCOC(=O)c1c(C)[nH]c(C(=O)OCc2ccccc2F)c1C the results were HIF activator 10.6*, STK33 kinase inh -1.3, PP5 inh 4.8, Dyrk1A ADPGlo -5.5 and PP1 counter 2.3.
CC1(C)Cc2cccc(OCC(=O)N3CCN(c4ccccc4F)CC3)c2O1 was read as HIF activator 0.7, STK33 kinase inh -0.1, PP5 inh 1.1, Dyrk1A ADPGlo -14.4 and PP1 counter -3.8.
N#Cc1ccccc1NC(=O)COC(=O)c1c[nH]c2ccccc12 was read as Dyrk1A ADPGlo 1.7.
Screening O=C(N/N=C/c1ccccc1O)c1cc(=O)[nH]c2ccccc12 returned HIF activator 10.6*, STK33 kinase inh 4.4, PP5 inh 0.1 and PP1 counter 2.2.
CCCCNC(=O)c1cc(-c2ccc(F)cc2)on1 was read as HIF activator 40.5*, STK33 kinase inh -1.8, PP5 inh 3.6, Dyrk1A ADPGlo 0.8 and PP1 counter 2.8.
N#C/C(=C/c1ccc(-c2ccc([N+](=O)[O-])cc2)o1)C(=O)Nc1nc(-c2cccs2)cs1 was read as Dyrk1A ADPGlo 4.8.
`CC1CCN(c2nc3c(c(=O)[nH]c(=O)n3C)n2Cc2ccccc2)CC1` gave HIF activator -0.3, STK33 kinase inh -2.1, PP5 inh -0.8, Dyrk1A ADPGlo 1.1 and PP1 counter -4.8.
For Cc1ccc(C2C(C(=O)c3ccco3)=C(O)C(=O)N2c2nnc(C)s2)cc1 (stereo not drawn) the results were HIF activator 1.7, PP5 inh 0.9, Dyrk1A ADPGlo -6.9 and PP1 counter 6.8.
For O=C(COC(=O)c1ccccc1Nc1ccccc1)NCc1ccccc1Cl the results were HIF activator 683.2*, STK33 kinase inh -2.4, PP5 inh 2.1, Dyrk1A ADPGlo -6.0 and PP1 counter 2.9.
O=C(Nc1cc(-c2ccccc2)[nH]n1)c1ccccc1F was read as HIF activator 2.7, STK33 kinase inh 3.2, PP5 inh -1.8 and PP1 counter 2.4.
`CCC/C(O)=C1\C(=O)CC(C)(C)CC1=NCc1ccccc1` gave HIF activator 77.3*, STK33 kinase inh -1.2, PP5 inh -0.3, Dyrk1A ADPGlo 1.4 and PP1 counter 0.3.
For COc1cc(/C=C/C(=O)/C=C(O)/C=C/c2ccc(O)c(OC)c2)ccc1O the results were STK33 kinase inh 61.1*, PP5 inh 3.1, Dyrk1A ADPGlo 36.4 and PP1 counter -2.3.
Screening CCN(CC(=O)Nc1c(F)cccc1F)C(=O)C1CCCN(C(=O)c2ccc(Cl)cc2)C1 (stereo not drawn) returned HIF activator -0.4, STK33 kinase inh -1.2, PP5 inh 4.3, Dyrk1A ADPGlo -5.5 and PP1 counter 0.9.
For CC1CCCN(S(=O)(=O)c2ccc(NC(=O)Cn3nnc(-c4ccccc4F)n3)cc2)C1 (stereo not drawn) the results were HIF activator 0.2, STK33 kinase inh -0.9, PP5 inh 7.0 and PP1 counter 2.5.
O=c1c2c([nH]n1-c1ccccc1)CCSC2 was read as HIF activator -1.2, STK33 kinase inh -1.2, PP5 inh 1.2, Dyrk1A ADPGlo -1.5 and PP1 counter 2.5.
Cc1ccc(N2CCN(C(=O)c3ccccc3NC(=O)/C=C\C(=O)O)CC2)cc1 was read as HIF activator 0.3, STK33 kinase inh -0.3, PP5 inh -0.3, Dyrk1A ADPGlo -6.2 and PP1 counter -0.5.
`CC1=NN(C(N)=S)C(=O)C1N=Nc1c(C)cc(C)cc1C` (stereo not drawn) gave HIF activator -0.1, STK33 kinase inh -0.9, PP5 inh 0.8, Dyrk1A ADPGlo 1.9 and PP1 counter 16.9*.
For O=C(NCc1ccccn1)C(=O)Nc1cc2c3c(c1)CC(=O)N3CCC2 the results were HIF activator 0.6, STK33 kinase inh -0.9, PP5 inh 1.1, Dyrk1A ADPGlo -3.7 and PP1 counter -4.3.
For COc1ccccc1/C=N\Nc1cn[nH]c(=O)c1Cl the results were HIF activator -0.1, STK33 kinase inh -0.8, PP5 inh 0.5, Dyrk1A ADPGlo 0.3 and PP1 counter -1.1.
COc1cccc(NC(=O)CNC(=O)Cn2cnc3sc(C)c(C)c3c2=O)c1 was read as HIF activator 0.0, STK33 kinase inh -1.5, PP5 inh -0.3, Dyrk1A ADPGlo -1.5 and PP1 counter -2.9.
For COC(=O)C(C)NC(=S)N1CCN(c2c(F)cc3c(=O)c(C(=O)O)cn(C4CC4)c3c2OC)CC1C (stereo not drawn) the results were HIF activator -0.3, STK33 kinase inh -2.2, PP5 inh 3.2, Dyrk1A ADPGlo -4.8 and PP1 counter 16.0*.
CN(C)S(=O)(=O)c1cccc(NC(=S)Nc2ccc3cn[nH]c3c2)c1 was read as HIF activator 1.1, STK33 kinase inh 47.5*, PP5 inh 0.2 and PP1 counter -0.1.
